# Source: the supplement of paper PMC10037445
# In all, about 2,900 compounds were measured (“NF-kB SEAP reporter activity, fold change vs agonist alone”: median about 0.99, highest 2% from about 2.6 on). This is one part of a sample in which the highest values are shown more often than they occur.
# Key:
# RAW-Dual [1] = assay: NF-kB SEAP reporter activity, fold change vs agonist alone; higher = enhanced NF-kB activity; conditions: library stock concentration (final ~1000-fold dilution): 10 mM
# In short: (§1)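 Supernatant from RAW-Dual macrophages was read after 20 hours for IRF by QuantiLuc luminescence and for NF-κB by QuantiBlue absorbance at 620 nm. The cells (50,000 cells/well in DMEM, 384-well plates, 37 °C, 5% CO2) had received 50 nL of library stock by pin tool and, 1 h later, a PRR agonist. Reporter activity is expressed relative to agonist-alone wells as fold change, and wells were flagged cytotoxic if IncuCyte confluency was under 70% of agonist controls in both mask sets.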
# RAW-Dual [2] = assay: NF-kB SEAP reporter activity, fold change vs agonist alone; cytotoxicity flag (confluency mask): not cytotoxic; higher = enhanced NF-kB activity
# In short: as §1
# RAW-Dual [3] = assay: NF-kB SEAP reporter activity, fold change vs agonist alone; cytotoxicity flag (confluency mask): cytotoxic (confluency <70% of control); higher = enhanced NF-kB activity
# In short: as §1
# [4] = cytotoxicity flag (confluency mask): not cytotoxic, agonist: Imiquimod (TLR7) […]
# [5] = cytotoxicity flag (confluency mask): not cytotoxic, agonist: MPLA (TLR4) […]
# [6] = agonist: ODN 1826 (TLR9) 0.5 ug/mL
# [7] = agonist: Pam2CSK4 (TLR2/6) 0.1 ug/mL
# [8] = agonist: Pam3CSK4 (TLR2/1) 0.1 ug/mL
smiles,measurement,setting,value
O=c1cc(-c2ccc(O)cc2)oc2c(C3OC(CO)C(O)C(O)C3O)c(O)cc(O)c12 (stereo not given),NF-kB SEAP reporter activity,RAW-Dual [1]; [4],0.887
same,NF-kB SEAP reporter activity,RAW-Dual [1]; [5],0.994
O=c1cc(-c2ccc(O)cc2)oc2c(C3OC(CO)C(O)C(O)C3O)c(O)cc(O)c12 (stereo not given) (library stock concentration (final ~1000-fold dilution): 10 mM),NF-kB SEAP reporter activity,RAW-Dual [2]; agonist: LPS (TLR4) 0.1 ug/mL,0.978
same,NF-kB SEAP reporter activity,RAW-Dual [2]; [6],0.919
same,NF-kB SEAP reporter activity,RAW-Dual [2]; [7],1
same,NF-kB SEAP reporter activity,RAW-Dual [2]; [8],1.31
N#Cc1cc(N2CCC(C(=O)N3N=CCC3c3cc(F)cc(F)c3)CC2)ncn1 (stereo not given) (library stock concentration (final ~1000-fold dilution): 10 mM),NF-kB SEAP reporter activity,RAW-Dual [2]; agonist: LPS (TLR4) 0.1 ug/mL,1.25
same,NF-kB SEAP reporter activity,RAW-Dual [2]; [6],1.05
same,NF-kB SEAP reporter activity,RAW-Dual [2]; [7],0.796
same,NF-kB SEAP reporter activity,RAW-Dual [2]; [8],0.84
N#Cc1cc(N2CCC(C(=O)N3N=CCC3c3cc(F)cc(F)c3)CC2)ncn1 (stereo not given),NF-kB SEAP reporter activity,RAW-Dual [1]; [4],1.09
same,NF-kB SEAP reporter activity,RAW-Dual [1]; [5],1.26
Cn1cc(-c2[nH]c3cc(NC(=O)C(N)C4CCCCC4)cc4c3c2C=NNC4=O)cn1 (stereo not given),NF-kB SEAP reporter activity,RAW-Dual [1]; [4],2.17
same,NF-kB SEAP reporter activity,RAW-Dual [1]; [5],2.16
Cn1cc(-c2[nH]c3cc(NC(=O)C(N)C4CCCCC4)cc4c3c2C=NNC4=O)cn1 (stereo not given) (library stock concentration (final ~1000-fold dilution): 10 mM),NF-kB SEAP reporter activity,RAW-Dual [2]; agonist: LPS (TLR4) 0.1 ug/mL,3.51
same,NF-kB SEAP reporter activity,RAW-Dual [2]; [6],2.74
same,NF-kB SEAP reporter activity,RAW-Dual [2]; [7],1.6
same,NF-kB SEAP reporter activity,RAW-Dual [2]; [8],1.8
CC(C)C(NC(=O)C(CC(=O)O)NC(=O)C(CCCCN)NC(=O)C(N)CCCNC(=N)N)C(=O)NC(Cc1ccc(O)cc1)C(=O)O (stereo not given) (library stock concentration (final ~1000-fold dilution): 10 mM),NF-kB SEAP reporter activity,RAW-Dual [2]; agonist: LPS (TLR4) 0.1 ug/mL,1.27
same,NF-kB SEAP reporter activity,RAW-Dual [2]; [6],1.1
same,NF-kB SEAP reporter activity,RAW-Dual [2]; [7],1.19
same,NF-kB SEAP reporter activity,RAW-Dual [2]; [8],1.17
CC(C)C(NC(=O)C(CC(=O)O)NC(=O)C(CCCCN)NC(=O)C(N)CCCNC(=N)N)C(=O)NC(Cc1ccc(O)cc1)C(=O)O (stereo not given),NF-kB SEAP reporter activity,RAW-Dual [1]; [4],1.14
same,NF-kB SEAP reporter activity,RAW-Dual [1]; [5],0.967
CNC(=O)C(NC(=O)C(CC(C)C)C(O)C(=O)NO)C(C)(C)C (stereo not given) (library stock concentration (final ~1000-fold dilution): 10 mM),NF-kB SEAP reporter activity,RAW-Dual [2]; agonist: LPS (TLR4) 0.1 ug/mL,1.09
same,NF-kB SEAP reporter activity,RAW-Dual [2]; [6],1.01
same,NF-kB SEAP reporter activity,RAW-Dual [2]; [7],1.04
same,NF-kB SEAP reporter activity,RAW-Dual [2]; [8],1.01
COc1cc(-c2cc(-c3ccc(Cl)cc3)nc(=O)[nH]2)ccc1O,NF-kB SEAP reporter activity,RAW-Dual [1]; [4],1.09
same,NF-kB SEAP reporter activity,RAW-Dual [1]; [5],1.15
CC(C)CCN1c2nc(Nc3cc(F)c(O)c(F)c3)ncc2N(C)C(=O)C1C (stereo not given) (library stock concentration (final ~1000-fold dilution): 10 mM),NF-kB SEAP reporter activity,RAW-Dual [2]; agonist: LPS (TLR4) 0.1 ug/mL,4.3
same,NF-kB SEAP reporter activity,RAW-Dual [2]; [6],2.63
same,NF-kB SEAP reporter activity,RAW-Dual [2]; [7],1.02
same,NF-kB SEAP reporter activity,RAW-Dual [2]; [8],2.05
CNC(=O)C(NC(=O)C(CC(C)C)C(O)C(=O)NO)C(C)(C)C (stereo not given),NF-kB SEAP reporter activity,RAW-Dual [1]; [4],1.08
same,NF-kB SEAP reporter activity,RAW-Dual [1]; [5],1.38
COc1cc(-c2cc(-c3ccc(Cl)cc3)nc(=O)[nH]2)ccc1O (library stock concentration (final ~1000-fold dilution): 10 mM),NF-kB SEAP reporter activity,RAW-Dual [2]; agonist: LPS (TLR4) 0.1 ug/mL,1.6
same,NF-kB SEAP reporter activity,RAW-Dual [2]; [6],0.991
same,NF-kB SEAP reporter activity,RAW-Dual [2]; [7],1.22
same,NF-kB SEAP reporter activity,RAW-Dual [2]; [8],1.39
Oc1c(F)cc(-c2cnccc2-c2ccc(N3CCOCC3)cc2)cc1F (library stock concentration (final ~1000-fold dilution): 10 mM),NF-kB SEAP reporter activity,RAW-Dual [2]; agonist: LPS (TLR4) 0.1 ug/mL,1.12
same,NF-kB SEAP reporter activity,RAW-Dual [2]; [6],0.913
same,NF-kB SEAP reporter activity,RAW-Dual [2]; [7],0.947
same,NF-kB SEAP reporter activity,RAW-Dual [2]; [8],0.73
Oc1c(F)cc(-c2cnccc2-c2ccc(N3CCOCC3)cc2)cc1F,NF-kB SEAP reporter activity,RAW-Dual [1]; [4],1.08
same,NF-kB SEAP reporter activity,RAW-Dual [1]; [5],0.911
CC(C)CCN1c2nc(Nc3cc(F)c(O)c(F)c3)ncc2N(C)C(=O)C1C (stereo not given),NF-kB SEAP reporter activity,RAW-Dual [1]; [4],2.84
same,NF-kB SEAP reporter activity,RAW-Dual [1]; [5],2.55
O=C(Nc1cc(C(F)(F)F)ccc1N1CCN(Cc2ccccn2)CC1)c1ccc(-c2ccncc2)o1 (library stock concentration (final ~1000-fold dilution): 10 mM),NF-kB SEAP reporter activity,RAW-Dual [2]; agonist: LPS (TLR4) 0.1 ug/mL,1.25
same,NF-kB SEAP reporter activity,RAW-Dual [2]; [6],0.731
same,NF-kB SEAP reporter activity,RAW-Dual [2]; [7],0.657
same,NF-kB SEAP reporter activity,RAW-Dual [2]; [8],0.818
O=C(Nc1cc(C(F)(F)F)ccc1N1CCN(Cc2ccccn2)CC1)c1ccc(-c2ccncc2)o1,NF-kB SEAP reporter activity,RAW-Dual [1]; [4],0.609
same,NF-kB SEAP reporter activity,RAW-Dual [1]; [5],1.03
CCN(CC)CC#CCOC(=O)C(O)(c1ccccc1)C1CCCCC1.Cl (stereo not given),NF-kB SEAP reporter activity,RAW-Dual [1]; [4],1.75
same,NF-kB SEAP reporter activity,RAW-Dual [1]; [5],1.46
CCN(CC)CC#CCOC(=O)C(O)(c1ccccc1)C1CCCCC1.Cl (stereo not given) (library stock concentration (final ~1000-fold dilution): 10 mM),NF-kB SEAP reporter activity,RAW-Dual [2]; agonist: LPS (TLR4) 0.1 ug/mL,2.01
same,NF-kB SEAP reporter activity,RAW-Dual [2]; [6],0.958
same,NF-kB SEAP reporter activity,RAW-Dual [2]; [7],0.963
same,NF-kB SEAP reporter activity,RAW-Dual [2]; [8],1.3
O=C(O)CCCN1CCC(OC(c2ccc(Cl)cc2)c2ccccn2)CC1 (stereo not given) (library stock concentration (final ~1000-fold dilution): 10 mM),NF-kB SEAP reporter activity,RAW-Dual [2]; agonist: LPS (TLR4) 0.1 ug/mL,0.969
same,NF-kB SEAP reporter activity,RAW-Dual [2]; [6],0.924
same,NF-kB SEAP reporter activity,RAW-Dual [2]; [7],1.07
same,NF-kB SEAP reporter activity,RAW-Dual [2]; [8],0.895
O=C(O)CCCN1CCC(OC(c2ccc(Cl)cc2)c2ccccn2)CC1 (stereo not given),NF-kB SEAP reporter activity,RAW-Dual [1]; [4],0.895
same,NF-kB SEAP reporter activity,RAW-Dual [1]; [5],1.07
CN1CCN(C2CCN(C(=O)Nc3cc(Oc4ccc(NC(=O)C5(C(=O)Nc6ccc(F)cc6)CC5)c(F)c4)ccn3)CC2)CC1,NF-kB SEAP reporter activity,"RAW-Dual [1]; cytotoxicity flag (confluency mask): cytotoxic (confluency <70% of control), agonist: Imiquimod (TLR7) […]",2.76
same,NF-kB SEAP reporter activity,"RAW-Dual [1]; cytotoxicity flag (confluency mask): cytotoxic (confluency <70% of control), agonist: MPLA (TLR4) […]",2.32
COc1cc2nccc(Oc3ccc(NC(=O)C4(C(=O)Nc5ccc(F)cc5)CC4)cc3)c2cc1OC,NF-kB SEAP reporter activity,RAW-Dual [1]; [4],0.555
same,NF-kB SEAP reporter activity,RAW-Dual [1]; [5],0.59
CN1CCN(C2CCN(C(=O)Nc3cc(Oc4ccc(NC(=O)C5(C(=O)Nc6ccc(F)cc6)CC5)c(F)c4)ccn3)CC2)CC1 (library stock concentration (final ~1000-fold dilution): 10 mM),NF-kB SEAP reporter activity,RAW-Dual [3]; agonist: LPS (TLR4) 0.1 ug/mL,1.43
same,NF-kB SEAP reporter activity,RAW-Dual [3]; [6],0.896
same,NF-kB SEAP reporter activity,RAW-Dual [3]; [7],0.607
same,NF-kB SEAP reporter activity,RAW-Dual [3]; [8],0.664
COc1cc2c(Oc3ccc(NC(=O)C4(C(=O)Nc5ccc(F)cc5)CC4)cc3F)ccnc2cc1OCCCN1CCOCC1 (library stock concentration (final ~1000-fold dilution): 10 mM),NF-kB SEAP reporter activity,RAW-Dual [2]; agonist: LPS (TLR4) 0.1 ug/mL,0.266
same,NF-kB SEAP reporter activity,RAW-Dual [2]; [6],0.184
same,NF-kB SEAP reporter activity,RAW-Dual [2]; [7],0.0818
same,NF-kB SEAP reporter activity,RAW-Dual [2]; [8],0.137
COc1cc2nccc(Oc3ccc(NC(=O)C4(C(=O)Nc5ccc(F)cc5)CC4)cc3)c2cc1OC (library stock concentration (final ~1000-fold dilution): 10 mM),NF-kB SEAP reporter activity,RAW-Dual [2]; agonist: LPS (TLR4) 0.1 ug/mL,0.511
same,NF-kB SEAP reporter activity,RAW-Dual [2]; [6],0.42
same,NF-kB SEAP reporter activity,RAW-Dual [2]; [7],0.302
same,NF-kB SEAP reporter activity,RAW-Dual [2]; [8],0.275
COc1cc2c(Oc3ccc(NC(=O)C4(C(=O)Nc5ccc(F)cc5)CC4)cc3F)ccnc2cc1OCCCN1CCOCC1,NF-kB SEAP reporter activity,RAW-Dual [1]; [4],0.252
same,NF-kB SEAP reporter activity,RAW-Dual [1]; [5],0.252
CC(Nc1nc(NC(C)C(F)(F)F)nc(-c2cccc(Cl)n2)n1)C(F)(F)F (stereo not given) (library stock concentration (final ~1000-fold dilution): 10 mM),NF-kB SEAP reporter activity,RAW-Dual [2]; agonist: LPS (TLR4) 0.1 ug/mL,1.26
same,NF-kB SEAP reporter activity,RAW-Dual [2]; [6],1.18
same,NF-kB SEAP reporter activity,RAW-Dual [2]; [7],0.998
same,NF-kB SEAP reporter activity,RAW-Dual [2]; [8],1.09
CC(Nc1nc(NC(C)C(F)(F)F)nc(-c2cccc(Cl)n2)n1)C(F)(F)F (stereo not given),NF-kB SEAP reporter activity,RAW-Dual [1]; [4],1.04
same,NF-kB SEAP reporter activity,RAW-Dual [1]; [5],1.11
CC1CNc2c(cccc2S(=O)(=O)NC(CCCNC(=N)N)C(=O)N2CCC(C)CC2C(=O)O)C1.O (stereo not given) (library stock concentration (final ~1000-fold dilution): 10 mM),NF-kB SEAP reporter activity,RAW-Dual [2]; agonist: LPS (TLR4) 0.1 ug/mL,0.94
same,NF-kB SEAP reporter activity,RAW-Dual [2]; [6],1.05
same,NF-kB SEAP reporter activity,RAW-Dual [2]; [7],0.969
same,NF-kB SEAP reporter activity,RAW-Dual [2]; [8],0.87
CC1CNc2c(cccc2S(=O)(=O)NC(CCCNC(=N)N)C(=O)N2CCC(C)CC2C(=O)O)C1.O (stereo not given),NF-kB SEAP reporter activity,RAW-Dual [1]; [5],0.981
